Assay outcomes (PubChem BioAssay)
CSC inhib: cancer stem cell inhibition | cancer stem cell-like cells viability, luminescence | inhibition, % at 7.5 µM | 1.1% of 300,000 active | AID 2717; in the data active = inhibition above about 75%; inconclusive = no clear call, values can overlap the other calls; tested in HMLE shEcad cells
MPTP block: inhibitors of mitochondrial permeability transition pore | isolated mouse mitochondria, Ca2+ swelling absorbance, 30 min | inhibition, % at 10 µM | 1.4% of 360,000 active | AID 602449;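 active = inhibition of 50% or more, scaled per plate between neutral and stimulator controls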;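 also: 0% = DMSO wells given calcium and 100% = 1 mM EGTA wells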
Mdm2 MdmX PPI: human Mdm2/MdmX binding inhibition | O15151+Q00987 | 3% of 330,000 active | inhibition, % at 8 µM | SaOS-2 split-luciferase Mdm2/MdmX complementation, luminescence | AID 485346;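 active = inhibition of at least 50% at 8 µM in the primary screen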
NR3A LBD binder: modulators (binders) of human NR3A ligand-binding domain; NR3A LBD differential scanning fluorimetry, Tm shift; 0% = protein alone, 100% = glycine-bound protein; 2.5% of 340,000 active; Tm shift relative to glycine control, % at 25 µM;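 active = melting temperature shift of at least 10% of the positive control shift, at one fixed dose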
Beta apoptosis: blocks beta cell apoptosis | AID 435005 | 0.8% of 300,000 active | protection from apoptosis, % (no concentration beside the values) | INS-1E cytokine-induced death, ATP luminescence, 48 h; percent of positive-control rescue, neutral wells zero;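 active = Every replicate reaches about 75%, or at least half do and their mean reaches it too, limit read from the data; inconclusive = At least half of replicates reach the limit but their mean does not; inactive = Under half of replicates reach the limit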;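 also: 0% = cytokine-treated negative control wells and 100% = positive control rescue; higher means more ATP so stronger rescue from cytokine killing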
SKKanGAS inh: blocks kanamycin growth of S. pyogenes SKKanGAS strain; AID 1662; 1.3% of 300,000 active; BacTiter-Glo, 6 h; inhibition, % at 7.5 µM;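 active = mean replicate score, as percent of positive control median, at least 50; inconclusive = mean below 50 but one replicate at or above 50; inactive = mean and every replicate below 50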;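 also: strain carries kanamycin resistance gene driven by streptokinase promoter and grows in 40 µg/ml kanamycin; loss of luminescence reflects streptokinase promoter inhibition or plain growth inhibition; 0% = median of DMSO wells and 100% = positive control at its reference dose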
Mdm2 MdmX conf: human Mdm2/MdmX binding inhibition, confirmed; shares compounds with Mdm2 MdmX PPI; luminescent assay; inhibition, % at 8 µM; 55% of 10,000 active; in the data active = inhibition above about 40%
Full FLuc ctr: inhibits full-length luciferase, flagging false Mdm2/MdmX hits. shares compounds with Mdm2 MdmX PPI. inhibition, % at 8 µM. SaOS-2 full-length luciferase counterscreen, luminescence. AID 504607. 77% of 6,200 active;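 active = mean inhibition at 8 µM reaching about 37%, which flags the compound as non-specific, limit read from the data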;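 also: p53-null SaOS-2 cells with luciferase driven by a doxycycline-inducible promoter; compound on cells about two nights before reading with doxycycline added after day one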
The depositor's hits bear a star; ? = inconclusive; . = not tested or not shown. In the library only some 6.9% were active in any assay of this set; here they are far more common.

SMILES	CSC inhib	MPTP block	Mdm2 MdmX PPI	NR3A LBD binder	Beta apoptosis	SKKanGAS inh	Mdm2 MdmX conf	Full FLuc ctr
COc1ccc(OCCn2c(NC(=O)c3ccco3)nc3ccccc32)cc1	16	-6	57*	0	16	62*	11	.
COc1ccc(OC)c(C(=O)c2ccc(C(=O)Nc3ccc(NC(C)=O)cc3)cc2)c1	14	0	74*	-10	-2	2	29	.
CCOC(=O)C1CCN(C(=O)c2ccccc2)C(CC)C1=O (centres undefined)	.	0	.	0	.	.	.	.
Cc1cc2c(cc1S(=O)(=O)CCC(=O)N(C)C1CCCCC1)OCC(=O)N2	.	-2	12	-2	1	-6	.	.
CC(=O)Nc1ncc(Cc2ccc(Cl)cc2Cl)s1	2	-1	32	0	-3	4	.	.
O=C(/C=C\c1ccco1)Nc1cc([N+](=O)[O-])ccc1F	.	-1	59*	4	53	-13	58*	124*
C=CCN1C(=O)N(CC=C)c2cccc3cccc1c23	-17	1	6	2	-2	14	.	.
COc1ccc(-n2c(O)c(C=Nc3ccccc3)c3ccccc3c2=O)cc1OC	-8	1	80*	-2	14	4	11	.
COc1ccc(-c2sc3cc(OC)c(OC)cc3c2C#CCO)cc1	.	1	32	0	.	.	.	.
O=C(CN1C(=O)NC2(CCCc3ccccc32)C1=O)c1ccc(Br)cc1 (centres undefined)	-8	0	6	1	0	24	.	.
CN(C)CCNC(=O)/C(=C/c1ccc(-c2cccc([N+](=O)[O-])c2)o1)NC(=O)c1ccccc1	9	0	43	-3	1	-7	.	.
CCCCn1c(=O)[nH]c(=O)c2c1nc(-c1ccc(-c3ccccc3Br)o1)n2CCOC	6	1	53*	1	-2	15	6	.
NC(N)=N/N=C/c1ccccc1	.	0	-22	-13	.	-7	.	.
Cc1ccccc1-c1nc2c(s1)CCc1onc(-c3ccc(Cl)cc3)c1-2	28	-1	-30	-9	-1	-3	.	.
O=C1CC(C(=O)Nc2ccccc2)S/C(=N\NC(=O)c2ccccc2Cl)N1 (centres undefined)	-13	0	-2	-1	1	-4	.	.
Nc1c(S(=O)(=O)c2cccs2)c2nc3ccccc3nc2n1/N=C/c1cccc(O)c1	97*	-2	79*	28*	14	72*	56*	86*
COC(=O)c1cc(O)cc(OC)c1Oc1cc(C)cc(O)c1C(=O)O	57	0	84*	0	89*	.	46*	19
CC1CCN(Cc2c(O)ccc3c(=O)c(-c4nc5ccccc5s4)c(N)oc23)CC1	.	1	51*	-3	2	1	22	.
CCN(CC)CCNC(=O)c1cc2c(=O)n(CC)c3ccccc3c2s1	-12	1	47	-3	1	-2	.	.
COC(=O)c1cccc(NC(=O)CC2C(=O)NCCN2C(=O)Nc2cc(C)cc(C)c2)c1 (centres undefined)	-2	2	6	-5	-10	11	.	.
Cc1ccc(Sc2ccc(NC(=O)CCl)cc2)c(C)c1	40	.	66*	-8	3	-8	9	.
COc1ccccc1CCNC(=O)C1CCN(c2nnc(C)c3c(C)n(-c4ccc(C)cc4)nc23)CC1	11	-2	89*	-5	33	8	39	79*
O=C(CCl)N1CCN(S(=O)(=O)Cc2ccccc2)CC1	.	-2	71*	-2	-9	.	25	.
O=C(N/N=C/c1cccc(O)c1)c1ccc(COc2cccc3cccnc23)cc1	-3	-2	54*	4	6	17	23	.
COc1ccc(NC(=S)Nc2ncccc2C)cc1OC	-15	-1	-27	0	-3	-6	.	.
SMILES	CSC inhib	MPTP block	Mdm2 MdmX PPI	NR3A LBD binder	Beta apoptosis	SKKanGAS inh	Mdm2 MdmX conf	Full FLuc ctr
O=C(Cn1c(COc2ccccc2)nc2ccccc21)Nc1cc(Cl)ccc1Cl	2	1	89*	1	12	-8	71*	104*
Cc1ccccc1CS(=O)(=O)c1nnc([C@H](Cc2ccccc2)NC(=O)OC(C)(C)C)o1	99*	-2	100*	-4	93*	17	53*	1
O=C(Cc1ccc(Cl)cc1)Nc1cccc(S(=O)(=O)N2CCCCC2)c1	-10	4	19	0	-7	.	.	.
COc1cc2c3nnc(-c4ccc(F)cc4)c-3cn(Cc3cccc(F)c3)c2cc1OC	6	3	89*	1	-2	.	100*	50*
CCN(CC)C(=O)C1=C(C)N(CCCN2CCCC2=O)C(=O)C(CC(=O)NC(c2ccccc2)c2ccccc2)C1 (centres undefined)	.	-1	.	.	.	.	.	.
Cc1c(OC(C)C(=O)NCc2ccccn2)ccc2c3c(c(=O)oc12)CCCC3 (centres undefined)	-4	-2	28	-4	.	-3	.	.
O=C(Nc1ccccc1)c1ccc(Cn2cc(C(F)(F)F)ccc2=O)cc1	6	0	14	2	6	-1	.	.
NS(=O)(=O)c1ccc(NC(=O)CSc2nc3ccccc3nc2N2CCOCC2)cc1	-6	-2	15	-10	3	2	.	.
N#CCN1C(=O)NC2(CCCc3sccc32)C1=O (centres undefined)	-11	0	-19	3	-7	0	.	.
CC(C)(C)n1nnnc1C(c1ccc(F)cc1)N(Cc1ccc(F)cc1)Cc1ccco1 (centres undefined)	24	2	61*	0	77*	4	34	.
CC(C)C[C@H](NC(=O)c1nc[nH]c1C(=O)N[C@@H](CCCCNC(=O)OC(C)(C)C)C(=O)OC(C)(C)C)C(=O)OC(C)(C)C	60	-1	73*	-3	27	40	-17	.
COc1cnc(-c2ccccn2)nc1Oc1ccc(F)cc1F	-2	-1	10	-1	-6	5	.	.
CC#CC[N+](C)(C)CCCCCCCCCCCC	33	18	87*	-4	104*	24	64*	30
COc1cccc(N2CCN(C(=O)c3ccc(CS(=O)c4ccc(C)cc4)o3)CC2)c1 (centres undefined)	56	0	58*	0	16	1	52*	61*
CCOc1cccc(C(=O)Nc2cccc(-c3nnc(-c4ccc(C)cc4)o3)c2)c1	69	4	84*	-1	13	-6	8	.
CCOc1ccc(NC(=O)c2ccc(NC(=O)CSc3nc4ccccc4c(=O)[nH]3)cc2)cc1	7	-1	56*	9	6	4	14	.
COc1cc(C2C3=C(CCCC3=O)Nc3[nH]n(-c4ccccc4)c(=O)c32)cc(OC)c1OC (centres undefined)	8	-2	-2	1	-6	-4	.	.
